# Records with an inconclusive call do not appear. Entries that show only a call come without a potency. A number with no mark means an inactive call. The source made the active and inactive calls. The call rests on the fitted dose curve; in most records, active means well fitted inhibition curve with a large enough effect; inconclusive means small, poorly fitted or top-dose-only effect; inactive means flat fitted curve, though single readings scatter.
# Experiment: P-glycoprotein substrates identified in KB-8-5-11 adenocarcinoma cell line, qHTS therapeutic library screen (AID 1346987); further: nearly all actives have a fitted effect of over 65% in size
# Conditions: KB-8-5-11 (P-gp overexpressing) viability, CellTiter-Glo, 72 h; series mostly up to 44.5 µM
# How it was run: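 Compounds are pinned in dose-response onto KB-8-5-11 cells (500 cells/well, colchicine-free medium) and left 72 h at 37 degree C. CellTiter-Glo luminescence then yields AC50 values.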
# Potency means the concentration at half of the fitted maximal effect.
SMILES,Potency,"activity change, negative = cytotoxicity"
CNc1nc(Nc2ccc(C(=O)N3CCOCC3)cc2OC)nc2[nH]cc(Cl)c12,5.8 µM (active),
C=CCCN1CCC2(CC1)CN(C(=O)c1c(F)cccc1F)c1ccc(Cl)cc12,inactive,
CC1(C)OC[C@H](NC(=O)Nc2ccc(Br)cc2Br)[C@H](c2ccccc2)O1,inactive,
C=Cc1ccccc1,inactive,
CC(C)n1c(=O)c(C(=O)NC2CC3CCC(C2)N3C[C@@H](O)CN(C)S(C)(=O)=O)cc2ccccc21 (some centres undefined),inactive,
Oc1cccc(C2NC(=S)Nc3cccc(F)c32)c1 (centres undefined),23.1 µM (active),
C[C@@H]1CC[C@@]23CC[C@]4(C)[C@@](C=CC5[C@@]6(C)CC[C@H](O)C(C)(C)C6CC[C@]54C)(OC2=O)C3[C@H]1C (some centres undefined),inactive,
C=C[C@@]1(C)C=C2C(=O)C(O)=C3[C@](C)(C(=O)O)CC[C@@H]4C[C@]34[C@]2(O)C(=O)C1,10.1 µM (active),
COc1ccc(-c2ccccc2)cc1NS(=O)(=O)c1cc(Cl)cc(Cl)c1O,inactive,
CN(C)CCN(Cc1ccc(-c2ccc(CNCCc3ccccc3)cc2)cc1)C(=O)CCC1CCCC1,4.11 µM (active),
CC[C@@H](Nc1c(Nc2cccc(C(=O)N(C)C)c2O)c(=O)c1=O)c1cc(C(C)C)co1,inactive,
CCCc1cc(C)n(C)c(=O)c1CN(C)C(=O)c1cc(-c2ccc(N3CCN(C(C)C)CC3)nc2)cc2c1cnn2C(C)C,inactive,
CC(=O)NC(C(=O)O[C@H]1CCC(C)(C)[C@@H]2CC=C3C(=O)OCC3(O)[C@@]12C)C(C)C (some centres undefined),inactive,
CNC(C)C(=O)NC(C(=O)N1CCCC1C(=O)Nc1snnc1-c1ccccc1)C1CCCCC1 (centres undefined),inactive,
C=C1C(=O)O[C@@H]2C=C(COC(C)=O)CC/C=C(\CO)CC[C@@H]12,inactive,
C=C1C(=O)O[C@@H]2C[C@H](C)C3=CC(=O)[C@H](O)[C@@]3(C)C[C@H]12,inactive,
C=C(C)C(=O)O[C@H]1/C(C=O)=C\CC/C(CO)=C/[C@H]2OC(=O)C(=C)[C@@H]2[C@@H]1OC,inactive,

SMILES,Potency,"activity change, negative = cytotoxicity"
CC1(C(=O)Nc2ccc(F)nc2)CCCN1c1nc(Nc2cc(C3CC3)[nH]n2)c2cccn2n1 (centres undefined),2.31 µM (active),
C=C1C(=O)OC2CC3(C)C(O)C(=O)C=C(C)C3CC12 (centres undefined),inactive,
C/C(=C\CCC(C)C1=CCC2(C)OC3=C(CC12)C(=O)C(O)CC3)CO (centres undefined),inactive,
CC(NCCCc1cccc(C(F)(F)F)c1)c1cccc2ccccc12 (centres undefined),inactive,
N#Cc1ccnc(Nc2cc(C3CCN(C4COC4)CC3)cc(N3CCC(F)(F)C3)n2)c1,16.4 µM (active),
CC(=O)O[C@H]1[C@H](O)C[C@@]2(C)C(CC[C@]3(C)C2CC=C2C4CC(C)(C)CC[C@]4(C(=O)O)CC[C@]23C)C1(C)C (some centres undefined),inactive,
N[C@@H]1c2cccnc2[C@H](OC(=O)N2CCC(n3c(=O)[nH]c4ncccc43)CC2)CC[C@H]1c1cccc(F)c1F,inactive,
CC(=O)OC1C(=O)C2C3OCC4=C3[C@@](C)(CC[C@@H]4O)CC[C@]2(C)[C@H]1C(C)C (some centres undefined),inactive,
CC(=O)O[C@@H]1C[C@]2(C)[C@@]3(CCC4[C@@]5(C)CC[C@H](O[C@@H]6O[C@H](C(=O)O)[C@@H](O)[C@H](OC7OC(CO)C(O)C(O)[C@H]7O[C@@H]7O[C@@H](C)[C@H](O)[C@@H](O)[C@H]7O[C@@H]7OC[C@](O)(CO)[C@H]7O)[C@H]6OC6OC(CO)C(O)C(O)C6O)C(C)(C)C5CC[C@]42C)OC[C@@]12CCC(C)(C)CC23 (some centres undefined),,-11.3% [at 9.29 µM]
O=C(Cn1cnnn1)N[C@@H]1C(=O)N2C(C(=O)O)=C(CSc3nncs3)CS[C@H]12,inactive,
CCC(C)C(=O)OC12C(OC(C)=O)C(C)C3(O)C(C=C(CO)CC4(O)C(=O)C(C)=CC43)C1C2(C)C (centres undefined),inactive,
C[C@H]1CO[C@@H]2Cn3cc(C(=O)NCc4ccc(F)cc4F)c(=O)c(O)c3C(=O)N12,inactive,
CC[C@@H](C)Nc1cc(C(=O)NC2CC3CCC(C2)N3c2ccc(C(=O)C3CC3)cn2)c(C)cc1C(N)=O (some centres undefined),0.13 µM (active),
CCCCCCOC(=O)/N=C(\N)c1ccc(NCc2nc3cc(C(=O)N(CCC(=O)OCC)c4ccccn4)ccc3n2C)cc1,inactive,
Cc1c(F)ccc(C(=O)Nc2cc([N+](=O)[O-])ccc2N2CCN(C)CC2)c1Cl,inactive,
CCCC1(CCC)CCC2(CCN(CCCN(CC)CC)C2)CC1,2.31 µM (active),
O=C(NCC1(N2CCN(c3ccccc3)CC2)CCOCC1)c1cccnc1Sc1ccccc1,inactive,

# — PubChem BioAssay (NCATS)
